Type in all cases: functional
Test [1] deals with Plasmodium falciparum. The test is described as follows: GSK_TCMDC: Inhibition of Plasmodium falciparum 3D7 in whole red blood cells, using parasite LDH activity as an index of growth. Test compounds present at 2uM.
In test [2] the test system is Plasmodium falciparum. The test is described as follows: GSK_TCMDC: Inhibition of Plasmodium falciparum Dd2 in whole red blood cells, using parasite LDH activity as an index of growth. Test compounds present at 2uM.
A further test concerns HepG2. The test is described as follows: GSK_TCMDC: Percent inhibition of human HepG2 cell line. Test compounds present at 10uM.

“And” between values parts separate entries of the source, which are not always exact repeats. Equal values may be shown once.

Take `COc1ccc2nccc([C@@H](O)CN3CCC(NC(=O)c4ccc(Oc5ccccc5)cc4)CC3)c2c1`: the values for the Inhibition with Plasmodium falciparum [1], with Plasmodium falciparum [2] and in the test with HepG2 were 82%, 13% and 39%, respectively.
Taken in the same sequence, the figures for `CCOC(=O)c1c(NC(=O)c2ccccc2)sc2c(O)c(CN(CC)CC)ccc12.Cl` were 100%, 100% and 9%.
Consider `CC(=O)c1c(CC(=O)O)c2ccccc2n1O`, for which the values for the Inhibition with Plasmodium falciparum [1], in the test on Plasmodium falciparum [2] and with HepG2 were 98%, 0% and 16%, respectively.
For `O=S(=O)(c1cc(Cl)sc1Cl)N(CCC(O)(C(F)(F)F)C(F)(F)F)Cc1cccc(O)c1`, the results for the Inhibition in the test on Plasmodium falciparum [1], in the test on Plasmodium falciparum [2] and with HepG2 were 98%, 97% and 0%, respectively.
Take `COc1ccc(C(=O)COc2cccc(/C=C/C(=O)O)c2)cc1OC`: the Inhibition is 84% with Plasmodium falciparum [1], 28% in the test on Plasmodium falciparum [2] and 44% with HepG2.
Turning to `Cc1cccc(-c2nc(Nc3ccncc3)c3ccc([N+](=O)[O-])cc3n2)n1`, the Inhibition turned out to be 87% in the test with Plasmodium falciparum [1], 13% in the test on Plasmodium falciparum [2] and 0% with HepG2.
For `Cc1ccc(C(=O)N2CCc3cc4nccc(N5CCN6CCC[C@H]6C5)c4cc32)cc1`, the results for the Inhibition in the test with Plasmodium falciparum [1], in the test on Plasmodium falciparum [2] and with HepG2 were 95%, 13% and 5%, respectively.
For `Br.CN(C)CCCOc1ccc(-c2csc(NC(=N)NCc3ccccc3)n2)cc1` the same measures were 100%, 97% and 57%.
For `CS(=O)(=O)CCNCc1cccc(-c2cc3c(Nc4ccc5c(cnn5Cc5ccccc5)c4)ncnc3s2)c1.O=C(O)C(F)(F)F`, the Inhibition in the test on Plasmodium falciparum [1] is 100%; in the test on Plasmodium falciparum [2], 100%; in the test on HepG2 it was 36%.
Take `COc1cccc(-c2cnc(N)c(-c3nc4cc(Cl)c(F)cc4[nH]3)c2)c1`: the Inhibition in the test with Plasmodium falciparum [1] worked out at 100%; in the test with Plasmodium falciparum [2], 26%; in the test with HepG2, 37%.
Taken in the same sequence, the figures for `CCCc1cc2c3c(N)nc(N)nc3ccc2n1C(CC)CC` were 100%, 73% and 70%.
Taken in the same sequence, the figures for `CN1CCC(c2csc3ccc(NC(=O)Nc4ccc(-c5ccncc5)c5ccccc45)cc23)CC1` were 98%, 71% and 8%.
Taken in the same sequence, the figures for `CN1CCCC(CN2CCN(Cc3cccc(-c4ccc(-c5nc6cc(C(F)(F)F)ccc6[nH]5)cc4)c3)CC2)C1.O=C(O)C(F)(F)F` (centres undefined) were 99%, 96% and 100%.
Take `CCOC(=O)c1cn(CC)c2cc(F)c(OC3CC4CCC3(C)C4(C)C)cc2c1=O` (centres undefined): the Inhibition stood at 91% with Plasmodium falciparum [1], 70% with Plasmodium falciparum [2] and 0% in the test with HepG2.
For `O=C1OC(c2cc3ccccc3n2S(=O)(=O)c2ccccc2)(c2cc3ccccc3n2S(=O)(=O)c2ccccc2)c2ccccc21` the same measures were 95%, 78% and 1%.
As to `Br.CCCC1N=C(N)N=C(N)N1c1cccc([N+](=O)[O-])c1` (centres undefined), the Inhibition in the test with Plasmodium falciparum [1] was found to be 96%; in the test with Plasmodium falciparum [2] it was 1%; in the test on HepG2 it was 0%.
For `O=C(NCCCN1CCCC1=O)NCc1ccccc1` the same measures were 99%, 4% and 8%.
Taken in the same sequence, the figures for `CC(C)(C)c1ccc(/C=C/C(=O)NCCCCCN2CCC(c3c[nH]c4ccccc34)CC2)cc1` were 91%, 12% and 70%.
For the molecule `Cc1cc(N[C@@H](CC(C)C)C(=O)NCc2cccs2)nc(NCCc2ccccc2)n1.O=C(O)C(F)(F)F`, the Inhibition with Plasmodium falciparum [1] is listed as 94%; in the test with Plasmodium falciparum [2] it was 8%; with HepG2, 1%.
Taken in the same sequence, the figures for `Cc1ccc(Cn2nc(Cl)c(N3CCNCC3)cc2=O)cc1NC(=O)Nc1ccc(-c2ccccc2)cc1.O=C(O)C(F)(F)F` were 98%, 97% and 100%.
For `Cc1cc(N2CCN(C)CC2)nc2ccc(NC(=O)c3cccc(N(C)C)c3)cc12` the same measures were 85%, 23% and 9%.
For `CC1CC(C)CN(CC(O)CNC(=O)Nc2ccc(Br)cc2)C1.O=C(O)C(F)(F)F` (centres undefined) the same measures were 94%, 44% and 13%.
Turning to `O=C(Nc1ccc(OC2CCN(Cc3ccccc3)CC2)c(Cl)c1)c1ccc(F)cc1.O=C(O)C(F)(F)F`, the Inhibition in the test with Plasmodium falciparum [1] came out at 94%; in the test on Plasmodium falciparum [2] it was 92%; with HepG2 it was 30%.
Taken in the same sequence, the figures for `Oc1c(CN2CCCC(C(F)(F)F)C2)cc(Cl)c2ccccc12` (centres undefined) were 94%, 53% and 23%.
Take `Cc1cccc(CNc2nccc3[nH]c4ccccc4c23)c1.O=C(O)C(F)(F)F`: the Inhibition in the test with Plasmodium falciparum [1] turned out to be 92%; in the test on Plasmodium falciparum [2], 51%; in the test on HepG2, 14%.
For `CN1CCC=C(C(=O)NCC(C)(C)c2nc(-c3ccc(Cl)c(O)c3)c(-c3ccncc3)[nH]2)C1.Cl` the same measures were 96%, 96% and 39%.
Take `O=C(O)C(F)(F)F.OCCN1CCN(Cc2ccc(-c3cccc(-c4nc5ccccc5[nH]4)c3)cc2)CC1`: the Inhibition was 96% in the test with Plasmodium falciparum [1], 16% with Plasmodium falciparum [2] and 32% in the test with HepG2.
Taken in the same sequence, the figures for `CN(C)c1ccc(/N=C2/N/C(=N/c3ccc(N(C)C)cc3)c3ccccc32)cc1` were 93%, 20% and 23%.
Taken in the same sequence, the figures for `COc1ccc(CNC2CCN(C)CC2)cc1-c1ccc(S(=O)(=O)NCCc2ccccn2)c(F)c1.O=C(O)C(F)(F)F` were 100%, 55% and 3%.
As to `O=C(CCn1c2ccccc2c2ccccc21)NN=Cc1ccco1`, the values for the Inhibition in the test with Plasmodium falciparum [1], in the test with Plasmodium falciparum [2] and with HepG2 were 96%, 0% and 6%, respectively.
On to `O=C(O)C(F)(F)F.O=S(=O)(NCCN1CCCC1)c1ccc(-c2cccc(CNCc3ccccc3)c2)s1`, for which the Inhibition is 94% in the test on Plasmodium falciparum [1], 43% with Plasmodium falciparum [2] and 44% in the test with HepG2.
Turning to `CC(C)COc1ccc(Cl)cc1Cc1ccc(-c2nc3cc(N4CCN(C)CC4)ccc3[nH]2)o1.Cl`, the Inhibition in the test with Plasmodium falciparum [1] stood at 100%; in the test with Plasmodium falciparum [2], 41%; in the test on HepG2 it was 6%.
Consider `C=CCc1cc(Br)ccc1OCCCOc1c(C)nc(N)nc1N.Cl`, for which the values for the Inhibition in the test with Plasmodium falciparum [1], in the test with Plasmodium falciparum [2] and with HepG2 were 94%, 96% and 56%, respectively.
For `COc1cc(C2C(Oc3ccccc3)C(=O)N2Cc2ccc(F)cc2)cc(OC)c1OC` (centres undefined) the same measures were 100%, 97% and 0%.
For `O=C(N[C@@H](CC1CCCCC1)C(=O)NCCN1CCCC1)c1ccc(O)c(-c2cccc(C(F)(F)F)c2)c1`, the Inhibition with Plasmodium falciparum [1] is 99%; in the test on Plasmodium falciparum [2], 55%; with HepG2, 0%.
For `CC(C)C[C@H]1C(=O)N[C@H](C2Cc3ccccc3C2)C(=O)N1[C@@H](C(=O)Nc1ccccc1OCc1ccccc1)c1ccc(F)cc1F` the same measures were 90%, 67% and 12%.
Taken in the same sequence, the figures for `COc1ccc2nccc([C@@H](O)CN3CCC(NCc4cc5ccccc5cn4)CC3)c2n1.O=C(O)C(=O)O` were 93%, 14% and 3%.
Turning to `CC(C)CNC(=O)c1cncc(-c2ccc(CN3CCC(N4CCCC4)CC3)cc2)c1.O=C(O)C(F)(F)F`, the figures for the Inhibition with Plasmodium falciparum [1], with Plasmodium falciparum [2] and in the test with HepG2 were 100%, 42% and 25%, respectively.
Taken in the same sequence, the figures for `Cc1nc(N)nc(N)c1C#CC1CCCC1` were 96%, 2% and 68%.
For `O=C(NCc1cccs1)[C@H](Cc1ccccc1)Nc1ccnc(NCCc2ccccc2)n1.O=C(O)C(F)(F)F` the same measures were 85%, 59% and 0%.
Taken in the same sequence, the figures for `CCOc1cc(C(=O)N[C@@H](Cc2ccccc2)[C@H](O)CNCc2cc(OC)cc(OC)c2)cc(N2CCCS2(=O)=O)c1.Cl` were 94%, 66% and 0%.
With `COc1cccc2cc(C(=O)N[C@@H](CC(C)C)C(=O)N[C@H](/C=N/NC(=O)N3CCN(C)CC3)CCc3ccccc3)oc12.Cl`, the Inhibition in the test with Plasmodium falciparum [1] was determined as 85%; in the test on Plasmodium falciparum [2] it was 73%; in the test with HepG2, 1%.
With `Cc1[nH]c2cc(F)ccc2c(=O)c1Cc1ccc(Cl)cc1.Cc1[nH]c2cccc(F)c2c(=O)c1Cc1ccc(Cl)cc1`, the Inhibition in the test with Plasmodium falciparum [1] was 94% and 93%; in the test on Plasmodium falciparum [2] it was 92% and 94%; in the test on HepG2 it was 7% and 6%.
Take `O=C(Nc1ccccc1Cc1ccccc1)c1ccccc1[N+](=O)[O-]`: the results for the Inhibition in the test on Plasmodium falciparum [1], in the test on Plasmodium falciparum [2] and in the test on HepG2 were 98%, 59% and 0%, respectively.
Consider `O=C(/C=C/c1ccc([N+](=O)[O-])cc1)N1CCC(NS(=O)(=O)c2cccc(C(F)(F)F)c2)CC1`, for which the results for the Inhibition with Plasmodium falciparum [1], in the test on Plasmodium falciparum [2] and with HepG2 were 94%, 8% and 0%, respectively.
Taken in the same sequence, the figures for `Cc1cc(C2CCN(CCCCNC(=O)c3ccc(NC(=O)c4ccc(Cl)cc4)cc3)CC2)c(C)cc1OCc1cccnc1` were 100%, 90% and 39%.
For `COc1cccc(CN2CCC(C(=O)Nc3ccc(-c4nc5ccccc5[nH]4)cc3)CC2)c1` the same measures were 100%, 84% and 9%.
For `Cc1ccc(C(NC(=O)Cc2ccccc2)c2ccc3cccnc3c2O)cc1` (centres undefined) the same measures were 94%, 77% and 47%.

In general, Inhibition refers to the share of the control response that was lost under treatment. High values mean a strong effect, low ones a weak effect.

Source of the values: ChEMBL document CHEMBL1157539, “Thousands of chemical starting points for antimalarial lead identification” (Nature, 2010).
